Compounds without any hit were thinned out: in the full panel of roughly 83,000, 20% have a hit.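 Step 1: grow cells in 96-well plates. Step 2: add test compound at a single concentration. Step 3: incubate 48 h. Step 4: record percent growth.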 Values without a mark were called inactive.
Each compound was assayed on SNB-19 CNS (assay: NCI-60 one-dose screen, 48 h (100 = growth as untreated, 0 = no growth, -100 = all killed)). Conditions: 10 µM unless noted.
Description: Growth inhibition of the SNB-19 human tumor cell line is measured as a screen for anti-cancer activity. Cells are grown in 96 well plates and exposed to the test compound for 48 hours. Compounds are tested at a single concentration, which is 10^-5 M for most compounds. The reported endpoint is percent growth (GI% or GIPRCNT), where numbers from 0 - 100% represent growth inhibition, and numbers from -100% - 0 represent cell death. For example, a value of 40 represents 60% growth inhibition. A value of 0 means no net growth occurred over the course of the experiment. A value of -40 indicates 40% of cells at the beginning of the experiment died by the end of the experiment. A value of -100 means all cells are dead at the end of the experiment.
NCI-60 Human Tumor Cell Lines Screen was performed using the standard one-dose NCI protocol, which is described in more detail at https://dtp.cancer.gov/discovery_development/nci-60/default.htm.
Compounds with GIPRCNT values below 10 were considered active. Activity score was based on GIPRCNT using the following formula: […]
Score is 0 for GIPRCNT values of 100 or above, 50 for GIPRCNT values of 0, and 100 for GIPRCNT values of -100.

Row | Structure (SMILES) | growth [%]
1 | CC(=O)Nc1cccc(C2=CC(c3ccc(C)cc3)n3ncnc3N2)c1 (stereo not given) | 91.1
2 | COc1cc(NC(=O)c2cccc(-c3cc(=O)c4c(O)c(OC)c(OC)cc4o3)c2)cc(OC)c1OC | 50
3 | Cn1c(NCCc2ccc(O)c(O)c2)nc2c1c(=O)n(Cc1ccc(Cl)cc1)c(=O)n2C | 93
4 | NC(N)=N/N=C(/c1ccccc1)c1ccc(N)cc1 | 106
5 | C=CCOc1cccc(/C=C2\SC(=Nc3ccc(O)cc3)NC2=O)c1 | 30.9
6 | COc1cc2c(=O)n(CCCn3ccnc3)c3c4cc5c(cc4ccc3c2cc1OC)OCO5 | 19.3
7 | CN(C)S(=O)(=O)n1cnc([C@@H]2[C@@H]3C(=O)OC[C@@H]3C[C@]23N=CN(Cc2ccccc2)C3=O)c1 | 98.2
8 | O=C1/C(=C/c2ccccc2[N+](=O)[O-])COc2ccc(O)c(O)c21 | 26.5
9 | N#Cc1c(N)n2c(nc1=Nc1ccc(Cl)cc1)sc1cc(Cl)ccc12 | 75.5
10 | CN1CCN(C(=O)[C@@]2(C)CC[C@]3(C)CC[C@]4(C)C(=CC[C@@H]5[C@@]6(C)C/C(=C/c7ccncc7)C(=O)C(C)(C)[C@@H]6CC[C@]54C)[C@@H]3C2)CC1 | 62.7
11 | CCOC(=O)c1c(C)[nH]c(C(=O)CCC(=O)OC)c1C | 106
12 | COc1ccc(Oc2nc(Nc3ccc(N4CCCCC4)nc3)ncc2NC(=O)c2cc(OC)cc(OC)c2)cc1 | 41.5
13 | CN1CCN(C2=C(Cl)C(=O)c3ccccc3C2=O)CC1 | 93.1
14 | C=C1c2c(C)nn(-c3ccc(N)cc3)c2N(C)C23CC1C1(C)c4c(C)nn(-c5ccc(N)cc5)c4N(C)C(C)(CC12)C3 (stereo not given) | 80.7
15 | CCN(CC)CCNc1ccc(C)c2sc3cc(C)ccc3c(=O)c12 | 57.6
16 | N[C@@H]1CCC[C@H]1NCCCCN1C(=O)c2cccc3cccc(c23)C1=O | 85.5
17 | C=C(C)C1CCC(=C)C2CCC3(C)OC12/C=C(/COC(C)=O)CCC3O (stereo not given) | 112
18 | COc1ccc(C(=O)/C=C/C23c4ccccc4C(c4ccccc42)C2C(=O)NC(=O)C23)cc1 (stereo not given) | 92.6
19 | Cc1nc(-c2ccccc2)cc2c(O)c(C(=O)N/N=C/c3ccc(N(C)C)cc3)[nH]c(=O)c12 | 117
20 | C[C@@H]1CC[C@@H]2[C@@H]1[C@H](OC(=O)/C=C/c1ccccc1)[C@]1(C3CCCCC3)C[C@@H](NC(=O)CO)[C@@]2(C)O1 | 104

Row | Structure (SMILES) | growth [%]
21 | COc1ccc(/C=C(\C#N)n2nnc3ccccc32)cc1 | 23
22 | Cc1[nH]c(-c2nc3ccccc3[nH]2)c(C)c1C(=O)N1CCc2sccc2C1 | 89.4
23 | COc1cc(/C=C/c2nc(Nc3ccc(S(=O)(=O)Nc4cc(C)on4)cc3)c3ccccc3n2)ccc1O | 64.3
24 | CCOC(=O)c1sc2ccc(NCc3nc[nH]c3C)cc2c1NC(=O)c1cc(OC)c(OC)c(OC)c1 | 93
25 | O=C(c1ccccc1)c1ccc(Cl)c([N+](=O)[O-])c1 | 98.5
26 | CCOc1cc(C2C(Cl)C(=O)N2n2cnnc2)ccc1O (stereo not given) | 102
27 | N#Cc1c(Oc2ccc([N+](=O)[O-])cc2)nc2sc3cc(Cl)ccc3n2c1=N | 74.8
28 | O=C(NCOC(O)C(Cl)(Cl)Cl)NCOC(O)C(Cl)(Cl)Cl (stereo not given) | 98.4
29 | COc1cc(C2CC(=O)Nc3n[nH]c(-c4ccccc4)c32)cc(OC)c1OC (stereo not given) | 75.4
30 | O=C(NCc1cccnc1)c1cc(-c2csc3c(=O)cc(N4CCOCC4)oc23)cc2c1OCCO2 | 47.5
31 | CCCCNCC(=O)Nc1ccc(C(=O)OCC)cc1 | 103
32 | O=C1CSC(c2ccc(O)cc2)N1c1nnc(Cn2cnnc2)o1 (stereo not given) | 97.9
33 | C[N+](C)(C)CCOC(OCC[N+](C)(C)C)(c1ccccc1)c1ccccc1 | 93.9
34 | COc1ccc(OC)c(C(=O)Nc2cccc(-c3cc(=O)c4ccccc4o3)c2)c1 | 70.7
35 | O=C1CC(c2ccc3c(c2)OCO3)Nc2cc3c(cc21)OCO3 (stereo not given) | 28.3
36 | CCCCS(=O)(=O)Oc1ccc(-c2nc(C)c(C(=O)OCC)s2)cc1C=O | 53.8
37 | O=C1CSC(c2ccccc2O)N1c1nnc(Cn2cnnc2)o1 (stereo not given) | 90.4
38 | Cc1cccc(-c2cc(O)c(C(=O)N3CCOCC3)s2)c1 | 31.5
39 | O=C1N/C(=N/O)S/C1=C/c1cn(-c2ccccc2)nc1-c1ccccc1 | 107
40 | CS(=O)(=O)c1ccc(-c2[nH]c3ccc(F)cc3c2/C=N/NC(N)=S)cc1 | 15.6

Source: PubChem BioAssay (NCI)
